Among all 5,500 compounds or so, about 2,000 (36%) were called active. Not shown: some 18% with an inconclusive outcome. Rule as the data show it: active = normalized growth mostly below about 0.91 (no sharp cut-off); inconclusive = no clear call, values can overlap the other calls; inactive = mostly above about 0.92. The list shows a part of the results.
Experiment: chemical genetic growth profiling, strain panel (AID 1159580);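 also: tested at 20 µM; growth read once vehicle control cultures reached saturation at 30 °C; 1 = growth at the plate median or of vehicle wells; lower values mean less growth of the strain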
Conditions: growth OD

Measured: normalized growth

CCOc1ccc(NC(C)=O)cc1
inactive: S. cerevisiae deletion strains, locus YJR075W, strain HOC1, hits give low values 1.02 | S. cerevisiae deletion strains, locus YKL009W, strain mrt4, hits give low values 0.978 | S. cerevisiae deletion strains, locus YKL068W, hits give low values 0.976 | S. cerevisiae deletion strains, locus YKL085W, strain MDH1 (second series), hits give low values 0.985 | S. cerevisiae deletion strains, locus YKL085W, strain MDH1, hits give low values 0.985 | S. cerevisiae deletion strains, locus YKL160W, strain elf1, hits give low values 1.02 | S. cerevisiae deletion strains, locus YKL190W, strain CNB1, hits give low values 0.994 | S. cerevisiae deletion strains, locus YKR001C, strain vps1, hits give low values 0.98 | S. cerevisiae deletion strains, locus YKR026C, strain gcn3, hits give low values 1.01 | S. cerevisiae deletion strains, locus YKR091W, strain srl3, hits give low values 1.01 | S. cerevisiae deletion strains, locus YLL001W, strain dnm1, hits give low values 1.01 | S. cerevisiae deletion strains, locus YLL026W, hits give low values 1.01 | S. cerevisiae deletion strains, locus YLL041C, strain sdh2, hits give low values 1.02 | S. cerevisiae deletion strains, locus YLR027C, strain aat2, hits give low values 1.01 | S. cerevisiae deletion strains, locus YLR039C, strain RIC1, hits give low values 1.01 | S. cerevisiae deletion strains, locus YLR058C, strain SHM2, hits give low values 0.994 | S. cerevisiae deletion strains, locus YLR102C, strain apc9, hits give low values 0.976 | S. cerevisiae deletion strains, locus YLR113W, strain HOG1, hits give low values 0.997 | S. cerevisiae deletion strains, locus YLR221C, strain rsa3, hits give low values 0.999 | S. cerevisiae deletion strains, locus YLR258W, strain gsy2, hits give low values 1.02 | S. cerevisiae deletion strains, locus YLR262C, strain YPT6 (second series), hits give low values 1.03 | S. cerevisiae deletion strains, locus YLR262C, strain YPT6, hits give low values 0.999 | S. cerevisiae deletion strains, locus YLR268W, strain sec22, hits give low values 1.01 | S. cerevisiae deletion strains, locus YLR320W, strain mms22, hits give low values 1 | S. cerevisiae deletion strains, locus YLR330W, strain CHS5, hits give low values 0.993 | S. cerevisiae deletion strains, locus YLR342W, strain FKS1 (second series), hits give low values 0.957 | S. cerevisiae deletion strains, locus YLR342W, strain FKS1, hits give low values 1.03 | S. cerevisiae deletion strains, locus YLR357W, strain rsc2, hits give low values 1.01 | S. cerevisiae deletion strains, locus YLR370C, strain arc18, hits give low values 1.01 | S. cerevisiae deletion strains, locus YLR371W, strain rom2, hits give low values 0.962 | S. cerevisiae deletion strains, locus YLR384C, strain iki3, hits give low values 1.02 | S. cerevisiae deletion strains, locus YLR418C, strain cdc73, hits give low values 1 | S. cerevisiae deletion strains, locus YML016C, strain PPZ1, hits give low values 0.996 | S. cerevisiae deletion strains, locus YML032C, strain rad52, hits give low values 0.994 | S. cerevisiae deletion strains, locus YML120C, strain ndi1, hits give low values 1.02 | S. cerevisiae deletion strains, locus YML124C, strain tub3, hits give low values 0.99 | S. cerevisiae deletion strains, locus YMR058W, strain fet3, hits give low values 1.01 | S. cerevisiae deletion strains, locus YMR078C, strain ctf18, hits give low values 0.991 | S. cerevisiae deletion strains, locus YMR125W, strain sto1, hits give low values 1.02 | S. cerevisiae deletion strains, locus YMR129W, hits give low values 1.01 | S. cerevisiae deletion strains, locus YMR205C, strain PFK2, hits give low values 1.03 | S. cerevisiae deletion strains, locus YMR223W, strain ubp8, hits give low values 0.988 | S. cerevisiae deletion strains, locus YMR231W, strain pep5, hits give low values 1.01 | S. cerevisiae deletion strains, locus YMR263W, strain SAP30, hits give low values 1.01 | S. cerevisiae deletion strains, locus YMR307W, strain GAS1, hits give low values 0.978 | S. cerevisiae deletion strains, locus YNL067W, strain RPL9B, hits give low values 1.03 | S. cerevisiae deletion strains, locus YNL071W, strain lat1, hits give low values 1.01 | S. cerevisiae deletion strains, locus YNL128W, strain TEP1, hits give low values 1.02 | S. cerevisiae deletion strains, locus YNL153C, strain GIM3, hits give low values 1.01 | S. cerevisiae deletion strains, locus YNL183C, strain NPR1, hits give low values 0.995 | S. cerevisiae deletion strains, locus YNL209W, strain ssb2, hits give low values 1.02 | S. cerevisiae deletion strains, locus YNL233W, strain BNI4, hits give low values 1.01 | S. cerevisiae deletion strains, locus YNL248C, strain rpa49, hits give low values 1.02 | S. cerevisiae deletion strains, locus YNL250W, strain rad50, hits give low values 0.991 | S. cerevisiae deletion strains, locus YNL271C, strain bni1, hits give low values 0.972 | S. cerevisiae deletion strains, locus YNL298W, strain CLA4, hits give low values 0.989 | S. cerevisiae deletion strains, locus YNL307C, strain MCK1, hits give low values 0.991 | S. cerevisiae deletion strains, locus YNL322C, strain KRE1 (second series), hits give low values 1.01 | S. cerevisiae deletion strains, locus YNL322C, strain KRE1, hits give low values 1 | S. cerevisiae deletion strains, locus YNR049C, strain mso1, hits give low values 1.02 | S. cerevisiae deletion strains, locus YNR052C, strain pop2, hits give low values 0.987 | S. cerevisiae deletion strains, locus YOL006C, strain TOP1, hits give low values 1.15 | S. cerevisiae deletion strains, locus YOL012C, strain htz1 1.55 | S. cerevisiae deletion strains, locus YOL147C, strain pex11, hits give low values 0.993 | S. cerevisiae deletion strains, locus YOR001W, strain rrp6, hits give low values 1.02 | S. cerevisiae deletion strains, locus YOR061W, strain CKA2, hits give low values 0.996 | S. cerevisiae deletion strains, locus YOR069W, strain VPS5, hits give low values 1.07 | S. cerevisiae deletion strains, locus YOR070C, strain gyp1, hits give low values 1.02 | S. cerevisiae deletion strains, locus YOR080W, strain dia2, hits give low values 1.02 | S. cerevisiae deletion strains, locus YOR083W, strain WHI5, hits give low values 1.02 | S. cerevisiae deletion strains, locus YOR106W, strain vam3, hits give low values 1.01 | S. cerevisiae deletion strains, locus YOR136W, strain idh2, hits give low values 0.996 | S. cerevisiae deletion strains, locus YOR144C, strain elg1, hits give low values 0.997 | S. cerevisiae deletion strains, locus YOR184W, strain ser1, hits give low values 0.973 | S. cerevisiae deletion strains, locus YOR231W, strain MKK1, hits give low values 0.978 | S. cerevisiae deletion strains, locus YOR265W, strain rbl2, hits give low values 1.01 | S. cerevisiae deletion strains, locus YOR270C, strain vph1, hits give low values 1.02 | S. cerevisiae deletion strains, locus YOR290C, strain snf2, hits give low values 1.01 | S. cerevisiae deletion strains, locus YOR316C, strain cot1, hits give low values 0.983 | S. cerevisiae deletion strains, locus YPL051W, strain arl3, hits give low values 1 | S. cerevisiae deletion strains, locus YPL055C, strain LGE1, hits give low values 1.05 | S. cerevisiae deletion strains, locus YPL078C, strain atp4, hits give low values 1.01 | S. cerevisiae deletion strains, locus YPL106C, strain sse1, hits give low values 1.02 | S. cerevisiae deletion strains, locus YPL240C, strain hsp82, hits give low values 1.02 | S. cerevisiae deletion strains, locus YPL241C, strain CIN2, hits give low values 1.04 | S. cerevisiae deletion strains, locus YPL256C, strain CLN2, hits give low values 1.01 | S. cerevisiae deletion strains, locus YPR119W, strain clb2, hits give low values 0.989 | S. cerevisiae deletion strains, locus YPR141C, strain kar3, hits give low values 0.993 | S. cerevisiae deletion strains, locus YPR163C, strain tif3, hits give low values 0.995 | S. cerevisiae deletion strains, locus YPR167C, strain met16, hits give low values 0.978 | S. cerevisiae deletion strains, strain wtn01, hits give low values 0.989 | S. cerevisiae strains, strain wild type, hits give low values 0.992
